Data from PubChem BioAssay (EPA / NIEHS).
The source made the active and inactive calls. The calls were made as follows: active = hit-call score of the fitted dose curve at least 0.9, where 1 is the maximum; inactive = score below 0.9.

How the values were obtained:
[1] = APR_HepG2_NuclearSize_24hr: Apredica 24-hour HepG2 Assay for Nuclear Size (AID 2282907); details: high-content imaging, actives raise or lower the signal
Outline: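 Nuclear size is measured by fluorescence high-content imaging of Hoechst-labelled HepG2 nuclei after 24 hr of treatment (0.39–200 uM, 0.5% DMSO). Cells are fixed in 3.7% formaldehyde before staining, and DMSO serves as the baseline for bidirectional curve fitting.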

[2] = APR_HepG2_CellLoss_24hr: Apredica 24-hour HepG2 Assay for Cell Loss (AID 2282908); details: high-content imaging
Outline: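 Nuclear count serves as the viability measure: treated cells are fixed, permeabilized and labelled with Hoechst 33342, and six images per well are analysed to identify valid nuclei. Doses span 0.39–200 uM, and activity in either direction is scored against DMSO.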

[3] = APR_HepG2_MicrotubuleCSK_24hr: Apredica 24-hour HepG2 Assay for Microtubule CSK Stabilty (AID 2282909); details: HepG2 microtubule cytoskeleton imaging, actives raise or lower the signal
Outline: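 Compounds were applied to HepG2 cells for 24 hours across 0.39–200 uM in duplicate, with final DMSO at 0.5% v/v. Fixed, permeabilized cells were labeled for alpha-tubulin and nuclei, and tubulin fluorescence was quantified by imaging, fitted bidirectionally against DMSO.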

[4] = APR_HepG2_MitoticArrest_24hr: Apredica 24-hour HepG2 Assay for Mitotic Arrest (AID 2282910); details: high-content imaging, actives raise or lower the signal
Outline: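 HepG2, 24 hr dosing, 0.39–200 uM, 0.5% DMSO final. Formaldehyde-fixed, Triton-permeabilised, anti-phospho-histone H3 plus Hoechst. ArrayScan imaging at 20x; bidirectional fit vs DMSO baseline.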

[5] = APR_HepG2_MitoMembPot_24hr: Apredica 24-hour HepG2 Assay for Mitochondrial Membrane Potential (AID 2282911); details: imaging, actives raise or lower the signal
Outline: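 HepG2 human liver cells were exposed 24 hr to compounds at 0.39–200 uM (final DMSO 0.5% v/v) in duplicate. MitoTracker Red CMXRos (250 nM, 30 min) was loaded before formaldehyde fixation; fluorescence was imaged by ArrayScan HCS and fitted bidirectionally versus DMSO.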

[6] = APR_HepG2_MitoMass_24hr: Apredica 24-hour HepG2 Assay for Mitochondrial Mass (AID 2282912); details: high-content imaging, actives raise or lower the signal
Outline: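 After 24 hr of treatment at 0.39 to 200 uM, HepG2 cells take up 250 nM MitoTracker Red CMXRos for 30 min and are then fixed with 3.7% formaldehyde. Per-well images are quantified, and any change in either direction is scored against solvent.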

[7] = APR_HepG2_p53Act_24hr: Apredica 24-hour HepG2 Assay for p53 Activation (AID 2282913); details: high-content imaging, actives raise or lower the signal;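 also: p53 protein immunofluorescence averaged per cell in HepG2 with Hoechst nuclei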
Outline: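 HepG2 cells exposed 24 hr to compounds at 0.39–200 uM (10 concentrations, duplicate), final DMSO 0.5% v/v. After formaldehyde fixation and Triton permeabilization, p53 was immunolabeled (sheep anti-p53, Cy5 secondary) with Hoechst 33342 nuclear counterstain, then imaged by high-content fluorescence microscopy.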

[8] = APR_HepG2_CellCycleArrest_72hr: Apredica 72-hour HepG2 Assay for Cell Cycle Arrest (AID 2282914); details: high-content imaging, actives raise or lower the signal
Outline: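 HepG2 cells were exposed to compounds at 0.39–200 uM (0.5% v/v DMSO final, duplicates) for 72 hr, fixed in 3.7% formaldehyde, permeabilized and stained with Hoechst 33342. Nuclear DNA content was quantified by high-content imaging; gain or loss of signal was fitted bidirectionally against DMSO.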

[9] = APR_HepG2_CellLoss_72hr: Apredica 72-hour HepG2 Assay for Cell Loss (AID 2282915); details: high-content imaging
Outline: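 HepG2 cells exposed 72 h to compound at 0.39–200 uM (10 concentrations, duplicate) in 0.5% DMSO. Fixed with 3.7% formaldehyde and Hoechst 33342-stained. Imaged at 20x; nuclear count gives cell number, fitted bidirectionally versus DMSO.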

[10] = APR_HepG2_P-H2AX_72hr: Apredica 72-hour HepG2 Assay for H2AX Phosphorylation (AID 2282916); details: imaging, actives raise or lower the signal;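 also: phospho-histone H2A.x immunostain intensity per cell marking DNA damage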
Outline: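 Human hepatoma HepG2 cells are dosed across ten concentrations (0.39 to 200 uM, 0.5% v/v DMSO) and incubated 72 hr. Phospho-histone H2A.x is then detected by antibody staining alongside c-Jun and Hoechst, and quantified by automated fluorescence imaging.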

[11] = APR_HepG2_MitoMembPot_72hr: Apredica 72-hour HepG2 Assay for Mitochondrial Membrane Potential (AID 2282917); details: imaging, actives raise or lower the signal
Outline: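 HepG2 cells dosed 72 hr with compound at 0.39–200 uM in duplicate, 0.5% v/v DMSO final. Mitochondria stained with 250 nM MitoTracker Red CMXRos for 30 min before formaldehyde fixation, imaged by high-content fluorescence; bidirectional fit versus DMSO.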

[12] = APR_HepG2_MitoticArrest_72hr: Apredica 72-hour HepG2 Assay for Mitotic Arrest (AID 2282918); details: high-content imaging, actives raise or lower the signal
Outline: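 HepG2 cells were exposed for 72 hr to compound at 0.39–200 uM (10 concentrations, duplicate) in 0.5% v/v DMSO, fixed in 3.7% formaldehyde, immunostained for phospho-histone H3 with Hoechst 33342 and imaged by high-content fluorescence; bidirectional fits versus DMSO.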

[13] = APR_HepG2_MicrotubuleCSK_72hr: Apredica 72-hour HepG2 Assay for Microtubule CSK Stabilty (AID 2282919); details: HepG2 microtubule cytoskeleton, high-content imaging, actives raise or lower the signal
Outline: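 HepG2, 72 hr cmpd exposure, 0.39–200 uM (10 pts, duplicate), 0.5% DMSO. 3.7% formaldehyde fix, 0.5% Triton perm, anti-alpha-tubulin/Cy5 plus Hoechst. HCS fluorescence intensity; bidirectional fit vs DMSO baseline; taxol as positive control.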

[14] = APR_HepG2_P-H2AX_24hr: Apredica 24-hour HepG2 Assay for H2AX Phosphorylation (AID 2282920); details: high-content imaging, actives raise or lower the signal
Outline: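 HepG2 human liver cells were exposed for 24 hr to compounds at 0.39–200 uM in duplicate, with 0.5% v/v DMSO final. Fixed cells were immunostained for phospho-histone H2A.x plus Hoechst 33342, imaged by HCS fluorescence, and fitted bidirectionally against DMSO.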

[15] = APR_HepG2_StressKinase_72hr: Apredica 72-hour HepG2 Assay for Stress Kinase (AID 2282921); details: HepG2 stress kinase (phospho-c-Jun) imaging, actives raise or lower the signal
Outline: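 After a 72 h compound treatment spanning 0.39 to 200 uM, formaldehyde-fixed cells are labelled for phosphorylated c-Jun and nuclei, imaged by automated fluorescence microscopy, and activity is fitted in both directions relative to DMSO controls.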

[16] = APR_HepG2_StressKinase_24hr: Apredica 24-hour HepG2 Assay for Stress Kinase (AID 2282922); details: HepG2 stress kinase (phospho-c-Jun) imaging, actives raise or lower the signal
Outline: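 Read-out: phospho-c-Jun immunofluorescence (Cy3 secondary) quantified by high-content imaging at 20x, nuclei defined by Hoechst 33342. Human HepG2 liver cells dosed 24 hr, 0.39–200 uM, DMSO 0.5% v/v; gain or loss of signal fitted relative to DMSO.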

[17] = APR_HepG2_MitoMass_72hr: Apredica 72-hour HepG2 Assay for Mitochondrial Mass (AID 2282924); details: high-content imaging, actives raise or lower the signal;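 also: MitoTracker Red CMXRos stain intensity per cell imaged as mitochondrial mass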
Outline: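 Read-out: MitoTracker Red fluorescence intensity from automated imaging (20x, six fields per well) in human HepG2 liver cells. Dosing ran 72 hr, 0.39–200 uM, 0.5% DMSO; bidirectional curve fitting versus DMSO baseline.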

[18] = APR_HepG2_NuclearSize_72hr: Apredica 72-hour HepG2 Assay for Nuclear Size (AID 2282925); details: high-content imaging, actives raise or lower the signal
Outline: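 Read-out: nuclear diameter from Hoechst 33342 images (ArrayScan, 20x, six fields/well), via cell-cycle image analysis. HepG2 were dosed 0.39–200 uM for 72 hr in 0.5% DMSO. Bidirectional fit relative to DMSO.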

[19] = ATG_CRE_CIS: Attagene CIS-FACTORIAL HepG2 Assay for human cAMP Responsive Element (CRE) binding protein 3 (AID 2282926); details: HepG2 CRE cis-reporter, Attagene multiplexed mRNA; actives raise or lower the signal
Outline: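 Capillary electrophoresis of 6-FAM-labelled, HpaI-digested PCR products quantified reporter transcripts. These came from HepG2 transiently transfected with cis-element reporters and exposed to test chemicals for 24 hours, with DMSO defining baseline activity.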

Measured: outcome

O=C(c1ccccc1)C1CCCCC1
inactive: all assays above

CCC(O)=C1C(=O)CC(C(=O)O)CC1=O (configuration not stated)
inactive: all assays above

CCNc1nc(N)nc(Cl)n1
inactive: all assays above

O=C(O)c1ccccc1
not listed: [19]
inactive: all other assays above

N[C@@H](Cc1cc(I)c(Oc2ccc(O)c(I)c2)c(I)c1)C(=O)O
inactive: all assays above

COc1c(Cl)ccc(Cl)c1C(=O)O
not listed: [7]
inactive: all other assays above
